According to PubChem BioAssay (EPA / NIEHS):
Records with an inconclusive call do not appear. Activity calls are given as the source filed them. Rule for the calls, unless noted: active = hit-call score of the fitted dose curve at least 0.9, where 1 is the maximum; inconclusive = response in the unintended direction; inactive = score below 0.9.

Experiments:
[1] = target: Estrogen-related receptor gamma (Homo sapiens) (UniProt P62508); assay: ATG_ERRg_TRANS: Attagene TRANS-FACTORIAL HepG2 Assay for human Estrogen-Related Receptor gamma (ERRg) (AID 2282977); conditions: HepG2 Attagene TRANS reporter, ERRg transactivation;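 note: hits increase reporter signal over DMSO so potencies reflect activators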
Estrogen-related receptor gamma (Homo sapiens), sequence (P62508 whole entry, looked up, the tested form may be a part): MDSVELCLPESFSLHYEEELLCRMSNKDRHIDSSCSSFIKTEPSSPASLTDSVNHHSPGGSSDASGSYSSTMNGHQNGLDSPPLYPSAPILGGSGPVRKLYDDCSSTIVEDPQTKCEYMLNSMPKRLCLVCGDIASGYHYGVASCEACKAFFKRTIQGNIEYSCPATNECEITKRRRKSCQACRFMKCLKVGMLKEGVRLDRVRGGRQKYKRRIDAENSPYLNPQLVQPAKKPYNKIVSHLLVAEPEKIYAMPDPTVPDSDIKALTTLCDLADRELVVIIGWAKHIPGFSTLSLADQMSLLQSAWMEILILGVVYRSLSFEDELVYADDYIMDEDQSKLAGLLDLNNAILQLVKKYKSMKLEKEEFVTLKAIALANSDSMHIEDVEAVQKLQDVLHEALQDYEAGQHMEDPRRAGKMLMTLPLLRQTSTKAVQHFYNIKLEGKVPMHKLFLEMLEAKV
In short: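 Readout: fluorescent reporter-mRNA fragments resolved by capillary electrophoresis after RT-PCR and HpaI cut. Cells: transiently transfected HepG2 carrying GAL4-UAS reporters driven by exogenous NR-Gal4 chimeras, dosed 24 h. Activity fitted upward relative to DMSO baseline.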

[2] = target: Bile acid receptor (Homo sapiens) (UniProt Q96RI1); assay: ATG_FXR_TRANS: Attagene TRANS-FACTORIAL HepG2 Assay for Farnesoid X Receptor (FXR) (AID 2282979); conditions: HepG2 Attagene TRANS FXR-GAL4 reporter transcription;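 note: hits raise reporter mRNA above DMSO so AC50 marks FXR activation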
Bile acid receptor (Homo sapiens), sequence (Q96RI1 whole entry, looked up, the tested form may be a part): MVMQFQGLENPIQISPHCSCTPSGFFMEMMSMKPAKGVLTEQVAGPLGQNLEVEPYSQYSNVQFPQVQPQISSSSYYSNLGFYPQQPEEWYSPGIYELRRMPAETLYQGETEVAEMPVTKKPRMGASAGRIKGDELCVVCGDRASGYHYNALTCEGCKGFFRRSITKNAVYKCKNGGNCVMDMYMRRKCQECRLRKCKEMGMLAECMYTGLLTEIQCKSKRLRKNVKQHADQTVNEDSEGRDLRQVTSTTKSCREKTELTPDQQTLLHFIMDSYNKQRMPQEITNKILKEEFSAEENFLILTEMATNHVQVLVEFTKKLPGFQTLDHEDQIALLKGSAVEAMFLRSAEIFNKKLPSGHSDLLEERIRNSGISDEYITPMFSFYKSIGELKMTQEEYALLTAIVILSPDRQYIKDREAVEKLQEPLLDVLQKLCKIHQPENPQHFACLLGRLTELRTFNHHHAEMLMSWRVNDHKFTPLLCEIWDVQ
In short: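 Read-out: fluorescent reporter transcripts quantified by capillary electrophoresis after RT-PCR of total RNA. Source cells were HepG2 transiently carrying chimeric NR-GAL4 plus GAL4-UAS reporter units, dosed 24 h. Activity fitted upward relative to DMSO baseline.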

[3] = ATG_M_19_TRANS: Attagene TRANS-FACTORIAL HepG2 Assay for M19 Transcription Factor (Internal Marker) (AID 2282974); conditions: HepG2 Attagene TRANS-FACTORIAL M19 internal marker reporter
In short: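 Measured here: internal-marker reporter transcript from HepG2 cells transfected with MRTUs, harvested at 24 h. cDNA PCR products were 6-FAM labelled by primer extension, cut with HpaI for 2 h at 37 C, and resolved by CE.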

[4] = CCTE_Harrill_HTTr_CellCount_MCF7: CCTE's Cell Proliferation Assessment for the High-Throughput Transcriptomics (HTTr) Platform, Harrill Lab (AID 2284012);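 note: count of Hoechst-stained nuclei per well by high-content imaging in MCF-7 cells; cells exposed to compound for six hours; intended direction is loss of nuclei count meaning fewer cells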
In short: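 Readout: Hoechst nuclear count by high-content imaging. MCF-7, 8-point dilution series, 6 h exposure. Bidirectional fit vs DMSO baseline.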

[5] = ATG_ERE_CIS: Attagene CIS-FACTORIAL HepG2 Assay for Estrogen Response Element (ERE) (AID 2282940; active = hit-call score of the fitted dose curve at least 0.9, where 1 is the maximum; inactive = score below 0.9); conditions: HepG2 ERE cis-reporter, Attagene RNA transcript; actives raise or lower the signal
In short: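 Readout: reporter mRNA induction by RT-PCR, FAM-labelled primer extension, HpaI digestion and capillary electrophoresis, 24 h after dosing transfected HepG2 cells. Endogenous transcription factors act on cis-element-regulated reporters. Gain or loss fitted against DMSO.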

[6] = target: human Retinoic Acid Receptor gamma (RARg), RARG (gene 5916) (UniProt P13631); assay: ATG_RARg_TRANS: Attagene TRANS-FACTORIAL HepG2 Assay for human Retinoic Acid Receptor gamma (RARg) (AID 2283009)
human Retinoic Acid Receptor gamma (RARg), RARG (gene 5916), sequence (P13631 whole entry, looked up, the tested form may be a part): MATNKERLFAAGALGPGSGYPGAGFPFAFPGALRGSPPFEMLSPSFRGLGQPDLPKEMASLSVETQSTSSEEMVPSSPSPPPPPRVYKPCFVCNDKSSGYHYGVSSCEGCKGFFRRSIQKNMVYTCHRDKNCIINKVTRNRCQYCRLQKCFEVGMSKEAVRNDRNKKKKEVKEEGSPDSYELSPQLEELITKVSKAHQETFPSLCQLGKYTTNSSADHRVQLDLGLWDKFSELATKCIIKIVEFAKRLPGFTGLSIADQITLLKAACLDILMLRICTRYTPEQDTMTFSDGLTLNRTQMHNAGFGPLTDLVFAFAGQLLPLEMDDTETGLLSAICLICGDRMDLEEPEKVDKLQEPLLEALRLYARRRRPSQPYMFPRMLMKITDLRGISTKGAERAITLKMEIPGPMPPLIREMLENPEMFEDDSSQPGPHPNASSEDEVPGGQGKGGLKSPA
In short: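 Readout: reporter transcript levels via RT-PCR, 6-FAM primer-extension labelling, HpaI digestion and capillary electrophoresis. Cells: HepG2 carrying transfected RARg-GAL4 chimera plus UAS reporter set. Dosing 24 h; DMSO negative control.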

[7] = target: human Peroxisome Proliferator-activated Receptor delta (PPARd), PPARD (gene 5467) (UniProt Q03181); assay: ATG_PPARd_TRANS: Attagene TRANS-FACTORIAL HepG2 Assay for human Peroxisome Proliferator-activated Receptor delta (PPARd) (AID 2283002)
human Peroxisome Proliferator-activated Receptor delta (PPARd), PPARD (gene 5467), sequence (Q03181 whole entry, looked up, the tested form may be a part): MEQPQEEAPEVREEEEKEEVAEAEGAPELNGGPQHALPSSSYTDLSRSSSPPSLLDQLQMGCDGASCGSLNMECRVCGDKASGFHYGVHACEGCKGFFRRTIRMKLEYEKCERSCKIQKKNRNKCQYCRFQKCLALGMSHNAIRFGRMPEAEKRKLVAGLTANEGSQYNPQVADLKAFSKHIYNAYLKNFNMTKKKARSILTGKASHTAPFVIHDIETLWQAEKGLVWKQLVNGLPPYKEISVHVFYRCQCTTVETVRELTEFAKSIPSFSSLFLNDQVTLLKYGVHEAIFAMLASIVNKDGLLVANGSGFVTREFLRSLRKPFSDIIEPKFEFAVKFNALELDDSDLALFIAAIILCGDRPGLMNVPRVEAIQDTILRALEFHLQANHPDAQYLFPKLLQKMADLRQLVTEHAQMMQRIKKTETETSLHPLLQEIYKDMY
In short: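 Read-out: reporter mRNA induction, quantified by fluorescent RT-PCR products resolved by capillary electrophoresis. Human HepG2 liver cells carried transiently transfected Gal4-UAS reporter constructs with chimeric NR-Gal4 fusions. Cells were dosed for 24 h; DMSO served as baseline.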

[8] = read-out: Human Leukocyte Antigen - DR isotype (HLADR), HLA-DRA (gene 3122); assay: BSK_3C_HLADR: BioMAP Diversity Plus: 3C Assay for Human Leukocyte Antigen - DR isotype (HLADR) Biomarker Activity (AID 2283019; active = hit-call score of the fitted dose curve at least 0.9, where 1 is the maximum; inactive = score below 0.9;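 note: ELISA of cell-surface HLA-DR on HUVEC 24 h after dosing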); conditions: primary human endothelial cells (HUVEC); actives raise or lower the signal
In short: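 HUVEC, 3C stimulation, 24 h post-dose; HLA-DR by ELISA; bidirectional curve fit vs DMSO baseline; gain or loss of signal scored.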

[9] = read-out: Pselectin, SELP (gene 6403); assay: BSK_4H_Pselectin: BioMAP Diversity Plus: 4H Assay for Pselectin Biomarker Activity (AID 2283026; active = hit-call score of the fitted dose curve at least 0.9, where 1 is the maximum; inactive = score below 0.9); conditions: primary human endothelial cells (HUVEC); actives raise or lower the signal
In short: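 HUVEC, 24 h chemical exposure; P-selectin read by ELISA. Bidirectional curve fit vs DMSO baseline; gain or loss of signal scored.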

[10] = read-out: serum amyloid A (SAA), SAA1 (gene 6288); assay: BSK_CASM3C_SAA: BioMAP Diversity Plus: CASM3C Assay for serum amyloid A (SAA) Biomarker Activity (AID 2283049; active = hit-call score of the fitted dose curve at least 0.9, where 1 is the maximum; inactive = score below 0.9;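 note: SAA protein level quantified by ELISA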); conditions: primary human coronary artery smooth muscle cells; actives raise or lower the signal
[11] = read-out: Vascular cell adhesion molecule 1 (VCAM1), VCAM1 (gene 7412); assay: BSK_CASM3C_VCAM1: BioMAP Diversity Plus: CASM3C Assay for Vascular cell adhesion molecule 1 (VCAM1) Biomarker Activity (AID 2283055; active = hit-call score of the fitted dose curve at least 0.9, where 1 is the maximum; inactive = score below 0.9;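 note: VCAM-1 protein level quantified by ELISA on the cells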); conditions: primary human coronary artery smooth muscle cells; actives raise or lower the signal
[12] = BSK_SAg_PBMCCytotoxicity: PBMC Cytotoxicity Assessment in the BioMAP Diversity Plus: SAg Assay (AID 2283093; active = hit-call score of the fitted dose curve at least 0.9, where 1 is the maximum; inactive = score below 0.9;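 note: fitted both ways against DMSO so a hit may be loss or gain of signal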); conditions: primary human HUVEC with PBMC
In short: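 PBMC viability by Alamar Blue reduction, fluorescence read at 546/580 nm after 6 h dye exposure. Cells were dosed 1 h before SEB plus TSST-1 activation (20 ng/mL final each), then held 90 h; endothelial/PBMC human co-culture.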

[13] = target: Retinoic acid receptor RXR-alpha (Homo sapiens) (UniProt P19793); assay: OT_NURR1_NURR1RXRa_1440: Odyssey Thera (OT) 24-hour HEK293T Protein Complementation Assay for Nurr1/retinoid X receptor (RXR) (AID 2283386)
Retinoic acid receptor RXR-alpha (Homo sapiens), sequence (P19793 whole entry, looked up, the tested form may be a part): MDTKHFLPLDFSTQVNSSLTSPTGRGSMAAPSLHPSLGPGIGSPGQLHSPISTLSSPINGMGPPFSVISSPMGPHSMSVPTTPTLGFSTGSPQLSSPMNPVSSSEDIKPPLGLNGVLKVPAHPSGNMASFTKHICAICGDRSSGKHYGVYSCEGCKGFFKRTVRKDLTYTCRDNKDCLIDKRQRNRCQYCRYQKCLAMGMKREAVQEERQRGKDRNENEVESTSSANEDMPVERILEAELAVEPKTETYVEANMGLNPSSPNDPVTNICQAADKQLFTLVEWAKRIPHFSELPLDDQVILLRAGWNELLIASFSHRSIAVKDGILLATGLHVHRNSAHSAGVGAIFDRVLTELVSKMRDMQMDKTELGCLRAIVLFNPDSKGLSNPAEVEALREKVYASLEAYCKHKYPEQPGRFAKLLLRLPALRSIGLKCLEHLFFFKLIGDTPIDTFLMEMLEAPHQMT
In short: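 Fluorescence PCA read-out; HEK293T; 24 h post-dose; bait/prey fused to reporter fragments; gain-of-signal fit vs DMSO negative control.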

[14] = target: Peroxisome proliferator-activated receptor gamma (Homo sapiens) (UniProt P37231); assay: OT_PPARg_PPARgSRC1_0480: Odyssey Thera (OT) 8-hour Protein-Complementation Assay for Peroxisome Proliferator-activated Receptor Gamma / SRC-1 Co-activator (AID 2283387);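 note: nuclear to cytoplasmic split Venus YFP fluorescence ratio reporting PPARg SRC-1 interaction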
Peroxisome proliferator-activated receptor gamma (Homo sapiens), sequence (P37231 whole entry, looked up, the tested form may be a part): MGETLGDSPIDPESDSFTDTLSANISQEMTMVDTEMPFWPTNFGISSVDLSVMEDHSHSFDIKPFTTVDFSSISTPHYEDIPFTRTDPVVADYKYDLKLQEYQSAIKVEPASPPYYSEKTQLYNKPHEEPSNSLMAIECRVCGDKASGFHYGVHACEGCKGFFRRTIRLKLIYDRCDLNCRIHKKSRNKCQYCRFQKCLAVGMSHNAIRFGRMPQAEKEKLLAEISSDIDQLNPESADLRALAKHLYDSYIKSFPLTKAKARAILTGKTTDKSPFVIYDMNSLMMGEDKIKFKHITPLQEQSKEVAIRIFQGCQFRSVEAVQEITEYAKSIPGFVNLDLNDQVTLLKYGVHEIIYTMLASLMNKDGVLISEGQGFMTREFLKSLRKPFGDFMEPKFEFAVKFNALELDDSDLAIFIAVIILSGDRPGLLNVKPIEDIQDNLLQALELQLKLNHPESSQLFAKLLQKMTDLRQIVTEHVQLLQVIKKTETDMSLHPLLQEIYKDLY
In short: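 Protein-fragment complementation of split Venus YFP reports PPARg/SRC-1 interaction in HEK293T (transfected 48 h before treatment), exposed 8 h. Readout: N/C fluorescence ratio at 488 nm from imaging, Draq5 for segmentation, positive fit relative to DMSO.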

[15] = target: Peroxisome proliferator-activated receptor gamma (Homo sapiens) (UniProt P37231); assay: OT_PPARg_PPARgSRC1_1440: Odyssey Thera (OT) 24-hour Protein-Complementation Assay for Peroxisome Proliferator-activated Receptor Gamma/ SRC-1 Co-activator (AID 2283388);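 note: nuclear to cytoplasmic ratio of reconstituted Venus YFP fluorescence in fixed imaged cells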
In short: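 Readout: nuclear-to-cytoplasmic 488 nm fluorescence ratio, ≥350 cells per image, 8 images per well, after 24 h compound exposure of HEK293T expressing PPARg/SRC-1 split-YFP fusions. Activity fitted in positive direction against DMSO.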

[16] = ACEA_AR_agonist_AUC_viability: ACEA Biosciences xCELLigence Real-Time Cell Analysis on Androgen Receptor Agonism for Viability (AID 2283775);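 for AC50: viability read 80 hours after compound addition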
In short: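 Viability endpoint from xCELLigence impedance in 22Rv1 prostate cells at 80 h. Eight-point series, 100 uM maximum final.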

[17] = ACEA_AR_antagonist_AUC_viability: ACEA Biosciences xCELLigence Real-Time Cell Analysis on Androgen Receptor Antagonism for Viability (AID 2283776);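 note: 22Rv1 human prostate cancer cells growing on impedance electrode plates; area under impedance growth curve at 80 h after dosing as viability; hits lower the growth signal relative to DMSO meaning cytotoxicity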
In short: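 Impedance read-out (RT-CES): area under growth curve at 80 h post-dose, loss of signal scored vs DMSO baseline. 22Rv1 cells; 8-pt 1:4 series, top 100 uM final, ≤0.5% DMSO; biological duplicate.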

[18] = target: Estrogen receptor beta (Homo sapiens) (UniProt Q92731); assay: OT_ER_ERbERb_0480: Odyssey Thera (OT) 8-hour HEK293T Protein-Complementation Assay for Estrogen Receptor-beta/-beta Homodimer (AID 2283357);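 note: active means signal gain over DMSO baseline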
Estrogen receptor beta (Homo sapiens), sequence (Q92731 whole entry, looked up, the tested form may be a part): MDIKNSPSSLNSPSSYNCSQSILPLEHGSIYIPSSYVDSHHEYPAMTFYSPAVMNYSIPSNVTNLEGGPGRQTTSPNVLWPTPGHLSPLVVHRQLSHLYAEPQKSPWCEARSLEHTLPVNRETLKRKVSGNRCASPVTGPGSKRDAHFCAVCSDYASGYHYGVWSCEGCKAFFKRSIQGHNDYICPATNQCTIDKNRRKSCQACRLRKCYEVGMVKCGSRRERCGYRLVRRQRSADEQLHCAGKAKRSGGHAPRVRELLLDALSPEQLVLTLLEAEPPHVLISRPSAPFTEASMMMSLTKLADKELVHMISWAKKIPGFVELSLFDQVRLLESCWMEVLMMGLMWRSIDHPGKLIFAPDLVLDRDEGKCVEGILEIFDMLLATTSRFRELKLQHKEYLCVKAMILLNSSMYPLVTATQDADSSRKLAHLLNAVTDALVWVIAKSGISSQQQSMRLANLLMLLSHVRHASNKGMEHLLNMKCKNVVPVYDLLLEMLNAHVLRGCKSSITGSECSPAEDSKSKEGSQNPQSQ
In short: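 Homodimerization of ER-beta LBD measured by protein-fragment complementation in HEK293T; 8 h dosing; fixed, Draq5 counterstain; fluorescence intensity gain over DMSO baseline, positive fitting direction; laser scanning cytometry.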

[19] = target: Estrogen receptor beta (Homo sapiens) (UniProt Q92731); assay: OT_ER_ERbERb_1440: Odyssey Thera (OT) 24-hour HEK293T Protein-Complementation Assay for Estrogen Receptor-beta/-beta Homodimer (AID 2283380);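 note: scored as signal increase over DMSO baseline for both agonists and antagonists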
In short: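 HEK293T cells stably expressing ER beta LBD (aa 310-547) homodimer fragment-complementation reporter, dosed 24 h. Cells formaldehyde-fixed, Draq5-stained; gain in nuclear (agonist) or nuclear plus cytoplasmic (antagonist) fluorescence versus DMSO read by laser scanning cytometry.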

[20] = target: Aryl hydrocarbon receptor (Homo sapiens) (UniProt P35869); assay: ATG_Ahr_CIS: Attagene CIS-FACTORIAL HepG2 Assay for human Aryl Hydrocarbon Receptor (Ahr) (AID 2282930; active = hit-call score of the fitted dose curve at least 0.9, where 1 is the maximum; inactive = score below 0.9); conditions: HepG2 AhR cis-factorial reporter transcription; actives raise or lower the signal
Aryl hydrocarbon receptor (Homo sapiens), sequence (P35869 whole entry, looked up): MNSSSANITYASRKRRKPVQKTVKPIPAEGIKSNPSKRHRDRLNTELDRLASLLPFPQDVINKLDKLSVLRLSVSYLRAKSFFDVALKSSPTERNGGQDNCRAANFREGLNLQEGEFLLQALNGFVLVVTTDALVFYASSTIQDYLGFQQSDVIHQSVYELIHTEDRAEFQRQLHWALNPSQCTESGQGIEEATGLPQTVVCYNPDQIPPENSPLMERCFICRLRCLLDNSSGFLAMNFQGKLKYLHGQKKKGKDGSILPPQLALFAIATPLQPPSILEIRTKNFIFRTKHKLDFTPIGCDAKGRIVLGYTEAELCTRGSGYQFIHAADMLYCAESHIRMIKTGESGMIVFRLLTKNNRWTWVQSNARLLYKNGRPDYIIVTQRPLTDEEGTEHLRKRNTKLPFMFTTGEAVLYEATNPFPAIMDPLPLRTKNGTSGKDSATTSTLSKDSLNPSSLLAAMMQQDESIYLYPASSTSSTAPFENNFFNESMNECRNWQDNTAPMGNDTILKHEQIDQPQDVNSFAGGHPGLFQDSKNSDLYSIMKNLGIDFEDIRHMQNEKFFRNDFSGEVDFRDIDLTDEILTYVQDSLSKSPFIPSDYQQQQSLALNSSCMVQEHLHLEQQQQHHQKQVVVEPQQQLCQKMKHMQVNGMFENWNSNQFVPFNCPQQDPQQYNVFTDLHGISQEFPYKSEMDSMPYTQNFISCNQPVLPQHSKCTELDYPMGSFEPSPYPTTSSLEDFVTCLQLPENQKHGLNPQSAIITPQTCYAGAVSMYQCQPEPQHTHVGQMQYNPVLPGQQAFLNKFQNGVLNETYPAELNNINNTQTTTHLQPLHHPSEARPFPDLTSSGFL
In short: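 Read-out: reporter mRNA quantified by RT-PCR with fluorescent primer extension and capillary electrophoresis. Human HepG2 liver cells carried transfected cis-promoter reporter units and were exposed to chemical for 24 h; gain or loss fitted relative to DMSO.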

Measured: AC50

CC/C=C/CCO
inactive: [1] | [2]

NCc1ccccc1
inactive: [3] | [1] | [4]

O=C(O)c1nc(Cl)c(Cl)c(Cl)c1Cl
inactive: [1]

O=[N+]([O-])c1ccccc1C(F)(F)F
inactive: [5] | [1] | [6]

O=C1CCCCCCCCCCCCCC1
inactive: [5] | [7]

c1cc[c]([Bi]([c]2ccccc2)[c]2ccccc2)cc1
active: [5] 6.83 µM

CC[N+](CC)(CC(=O)Nc1c(C)cccc1C)Cc1ccccc1 (tested in a mixture with another compound)
inactive: [8] | [9] | [10] | [11] | [12] | [13] | [14] | [15] | [16] | [17] | [4]

C=C1CC[C@H]2C[C@@H]1C2(C)C
inactive: [5] | [7] | [18] | [19] | [14] | [15] | [16] | [17]

O=[N+]([O-])c1ccc2nc[nH]c2c1
inactive: [5] | [3] | [2]

CC(C)CC(=O)O
inactive: [5] | [6]

CCCCCCCCCC/C=C/C1CC(=O)OC1=O (stereo unspecified)
inactive: [2] | [7] | [8] | [9] | [10] | [11] | [12]

CCC(C)(CCC(C)C)C(=O)O (stereo unspecified)
inactive: [3] | [16] | [17]

CNC[C@H](O)[C@@H](O)[C@H](O)[C@H](O)CO
inactive: [2]

CCC(C)=NO
inactive: [8] | [9] | [10] | [11] | [12] | [18] | [19] | [13] | [16] | [4]
active: [17] 50 µM

CCCCCCC(O)CCCCCCCCCCC(=O)OC (stereo unspecified)
inactive: [6] | [8] | [9] | [10] | [11] | [12]

OCCc1ccccn1
inactive: [3]

CCCc1c(OCCCCc2nn[nH]n2)ccc(C(C)=O)c1O
inactive: [5] | [2] | [4]

C=CCOCC(CC)(CO)COCC=C
inactive: [7]

COCCCN
inactive: [5] | [7]

CC(C)(Oc1ccc(Cl)cc1)C(=O)O
inactive: [20]

CCC(C)NC(N)=O (stereo unspecified)
inactive: [5]

COC(OC)C(C)c1ccccc1 (stereo unspecified)
inactive: [5]

Cc1cc(O)cc(C)c1Cl
active: [18] 25 µM | [19] 31.6 µM | [16] 3.98 µM | [17] 8.88 µM
inactive: [6] | [13] | [14] | [15] | [4]

CCCCCC[C@@H](O)C/C=C\CCCCCCCC(=O)O
inactive: [2] | [18] | [19] | [13] | [14] | [15] | [16] | [17] | [4]
active: [7] 27.3 µM

CCC(=O)OCc1ccc(OC)cc1
inactive: [3] | [2] | [7] | [6]

CCCCCCCCCCCCCC
inactive: [20] | [4]

O=C(C1CCCCC1)N1CC(=O)N2CCc3ccccc3C2C1 (stereo unspecified)
inactive: [6] | [4]
active: [20] 27.8 µM

Oc1ccc(Oc2ccccc2)cc1
active: [5] 1.54 µM
inactive: [20] | [2] | [7]
